# Tests used:
# Settings in all cases: concentration: 1 μM, replicates: in singlicate; n = 1
# [1] = system: CDK8
# [2] = system: CDK9
# [3] = system: CDKL1
# [4] = system: CDKL2
# [5] = system: CDKL3
# [6] = system: CDKL5
# [7] = system: CHEK1
# [8] = system: CHEK2
# [9] = system: CIT
# [10] = system: CLK1
# [11] = system: CLK2
# [12] = system: CLK3
# [13] = system: CLK4
# [14] = system: CSF1R-autoinhibited
# [15] = system: CSF1R
# [16] = system: CSK
# [17] = system: CSNK1A1L
# [18] = system: CSNK1A1
# [19] = system: CSNK1D
# [20] = system: CSNK1E
# 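Also: KINOMEscan kinase panel screen.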
Structure (SMILES),%Inh [1],%Inh [2],%Inh [3],%Inh [4],%Inh [5],%Inh [6],%Inh [7],%Inh [8],%Inh [9],%Inh [10],%Inh [11],%Inh [12],%Inh [13],%Inh [14],%Inh [15],%Inh [16],%Inh [17],%Inh [18],%Inh [19],%Inh [20]
COc1cccc(CC(=O)N2CCc3cc(-c4cn(C)c5ncnc(N)c45)ccc32)c1 [GSK2608899],96.6%,12%,1%,4%,0%,0%,0%,0%,5%,29%,0%,13%,0%,0%,96.9%,14%,8%,0%,39%,77%
Cc1cccc(Nc2nc(N[C@H]3CCCC[C@H]3N)ncc2C(N)=O)c1.Cl [GSK986310],0%,17%,9%,28%,0%,0%,57%,1%,66%,42%,28%,27%,24%,0%,78%,12%,59%,46%,50%,64%
Cc1ccc(NC(=O)c2ccnc(N3CCCCC3)c2)cc1-c1ccc(C(=O)NCC2CC2)cc1 [GW775610],39%,1%,9%,33%,0%,75%,0%,39%,38%,11%,0%,0%,0%,5%,23%,0%,20%,1%,0%,0%
CS(=O)(=O)c1cccc(CNc2nc(Nc3ccc4c(c3)CCC(=O)N4)ncc2C(F)(F)F)c1,0%,8%,23%,37%,10%,0%,0%,0%,37%,46%,22%,0%,24%,0%,20%,1%,0%,0%,0%,0%
COc1cc(Nc2nccc(N3CCC(NC(=O)Nc4ccc5c(c4)OCO5)C3)n2)cc(OC)c1OC (centres unmarked) [GSK1379766],46%,0%,0%,41%,0%,0%,0%,4%,0%,25%,0%,2%,0%,0%,41%,0%,0%,0%,0%,20%
Cc1ccc(O)cc1Nc1ccnc2ccc(C(C)(C)C)cc12 [GW856805],0%,12%,24%,0%,17%,10%,9%,3%,25%,0%,26%,0%,3%,0%,32%,53%,20%,40%,13%,1%
CN1CCN(Cc2ccc(NC(=O)Nc3ccc(N(C)c4ccnc(Nc5ccc(CS(C)(=O)=O)cc5)n4)cc3)cc2)CC1.Cl [GW827654],60%,50%,71%,99.8%,99.6%,0%,0%,78%,23%,42%,0%,31%,0%,94.7%,100%,47%,0%,30%,15%,30%
CCOc1nccc(-c2c(-c3ccc(F)cc3)ncn2C2CCNCC2)n1 [SB-249175],25%,1%,1%,0%,17%,7%,0%,16%,10%,0%,0%,11%,100%,31%,28%,0%,45%,97.4%,95.3%,99.4%
O=C(Nc1c(F)cccc1F)c1cc(C(=O)c2ccccc2F)c[nH]1 [GSK1326180],14%,0%,0%,7%,0%,0%,0%,11%,5%,22%,0%,2%,0%,32%,1%,0%,5%,16%,0%,20%
O=C(Nc1n[nH]c2nc(-c3cccc(O)c3)ccc12)C1CC1 [SB-711805],0%,0%,30%,80%,0%,9%,0%,25%,21%,20%,20%,16%,0%,0%,0%,100%,6%,0%,11%,34%
Cl.Cl.NCC(NC(=O)c1cc(-c2cccnc2)c(-c2ccnc3[nH]ccc23)s1)c1ccccc1 (centres unmarked) [GSK1323434],43%,1%,66%,23%,0%,0%,0%,55%,100%,71%,51%,12%,60%,30%,44%,0%,77%,91.5%,96.7%,99%
Cc1nn2c(=O)cc(N3CCO[C@H](C)C3)nc2n1Cc1cccc(Cl)c1Cl [GSK2373693],0%,2%,1%,11%,0%,0%,26%,0%,21%,55%,31%,4%,59%,0%,6%,56%,0%,16%,69%,25%
O=C(O)C(F)(F)F.O=c1[nH]ccc2nc(N[C@@H]3CCNC3)nc(Nc3cc(Cl)cc(Cl)c3)c12 [GSK2188764],0%,34%,37%,24%,0%,0%,100%,85%,67%,82%,95.9%,34%,82%,0%,69%,18%,56%,94%,79%,91.3%
CSc1ccc(NC2=C(c3ccc(Cl)cc3)C(=O)NC2=O)cc1 [SB-317658],0%,0%,0%,0%,0%,0%,0%,13%,0%,17%,26%,0%,19%,0%,30%,21%,0%,20%,1%,6%
COc1ccc(C)c(Nc2ccnc(Nc3ccc(-c4cnc[nH]4)cc3)n2)c1.Cl [GW784041],35%,0%,44%,0%,0%,1%,0%,0%,0%,18%,0%,7%,13%,0%,67%,9%,2%,21%,16%,27%
CC(C)(C)c1ccc(C(=O)Nc2cn3cc(-n4ccnc4)ccc3n2)cc1,5%,3%,29%,0%,18%,7%,0%,0%,44%,92.4%,79%,16%,84%,0%,46%,0%,34%,60%,84%,70%
N#Cc1cnc2cc(-c3cnc(CNCCN4CCOCC4)s3)ccc2c1Nc1ccc(Oc2ccccc2)cc1 [GW664114],10%,0%,0%,61%,0%,29%,0%,82%,22%,40%,0%,0%,95.2%,17%,19%,96.7%,7%,0%,0%,39%
CN(c1ccc(NC(=O)N2CCN(CCCN3CCOCC3)CC2)cc1)c1ccnc(Nc2ccc(CS(C)(=O)=O)cc2)n1.Cl [GW830899],44%,0%,100%,9%,0%,0%,0%,0%,16%,7%,0%,0%,0%,0%,66%,24%,79%,25%,5%,0%
CCn1cnc2c(NCc3ccccc3)ncnc21 [SKF-96418],40%,20%,13%,10%,12%,0%,0%,0%,16%,0%,10%,0%,14%,0%,0%,0%,0%,18%,20%,16%
COC(=O)Nc1nc2cc(Oc3ccc(NC(=O)Nc4cccc(SC)c4)cc3)ccc2[nH]1.Cl [GW697999],47%,0%,21%,86%,0%,0%,2%,28%,98%,19%,32%,23%,24%,53%,99.6%,0%,6%,0%,17%,22%

Structure (SMILES),%Inh [1],%Inh [2],%Inh [3],%Inh [4],%Inh [5],%Inh [6],%Inh [7],%Inh [8],%Inh [9],%Inh [10],%Inh [11],%Inh [12],%Inh [13],%Inh [14],%Inh [15],%Inh [16],%Inh [17],%Inh [18],%Inh [19],%Inh [20]
CNc1nccc(-c2ccc3c(N)n[nH]c3c2)n1 [GSK2206003],32%,11%,18%,17%,0%,0%,0%,51%,86%,97.1%,84%,48%,95.5%,11%,6%,0%,6%,0%,20%,28%
COC(=O)Nc1nc2ccc(Oc3ccc(NC(=O)Nc4cc(C(F)(F)F)ccc4F)cc3)cc2[nH]1.Cl [GW654607],84%,0%,21%,96.7%,100%,0%,0%,16%,87%,52%,0%,0%,48%,30%,99.8%,0%,0%,0%,0%,13%
COC(=O)Nc1nc2ccc(Oc3ccc(CC(=O)Nc4cc(C(F)(F)F)ccc4F)cc3)cc2[nH]1 [GW680903],0%,0%,2%,14%,0%,0%,0%,20%,68%,24%,0%,0%,3%,50%,71%,0%,0%,0%,0%,0%
Nc1ncnc2scc(-c3ccc(NC(=O)Cc4cc(F)ccc4F)cc3)c12.O=C(O)C(F)(F)F [SB-731254-M],93.8%,0%,30%,28%,2%,5%,9%,0%,12%,16%,0%,14%,12%,79%,100%,9%,6%,15%,29%,0%
COc1cccc2c(-c3ccncc3)c(-c3ccc(F)cc3)nn12 [GW468513],42%,0%,2%,38%,0%,0%,0%,0%,98%,6%,0%,6%,17%,24%,0%,0%,50%,93.6%,90.7%,99.8%
Fc1cc(Cl)ccc1Nc1ccnc2cc(-c3ccc(CN4CCSCC4)o3)ccc12 [GW560106],53%,0%,100%,8%,0%,0%,0%,79%,29%,8%,0%,0%,22%,52%,92.3%,13%,0%,0%,6%,27%
Cc1ccc(NC(=O)c2ccc(Cl)c(Cl)c2)cc1-c1ccc(C(=O)Nc2ccncc2)cc1 [GSK1398460],0%,2%,1%,13%,0%,4%,22%,0%,97.6%,39%,0%,17%,17%,7%,99.9%,1%,8%,0%,7%,18%
Cc1ccc(C)c(NC(=O)Nc2ccc(C)c(-c3ccc(C(=O)Nc4ccncc4)cc3)c2)c1 [GSK1398473],4%,0%,0%,42%,0%,24%,22%,0%,96.1%,24%,0%,3%,0%,0%,89%,0%,11%,0%,0%,30%
NCCC(NC(=O)c1cc(Br)c(-c2ccnc3[nH]ccc23)s1)c1ccccc1.O=C(O)C(F)(F)F.O=C(O)C(F)(F)F (centres unmarked) [GSK1307810],100%,35%,2%,0%,0%,0%,0%,41%,98.5%,41%,37%,54%,46%,43%,18%,0%,71%,93.9%,94.1%,94.1%
Nc1ncc(-c2cn[nH]c2)c2scc(-c3ccc4c(c3)CCN4C(=O)Cc3ccccc3)c12 [GSK2593067],37%,0%,0%,28%,0%,0%,0%,0%,0%,40%,0%,0%,55%,51%,99.9%,68%,9%,0%,4%,32%
CN(C)c1ncnc2nc[nH]c12 [SKF-31736],35%,0%,23%,4%,0%,19%,0%,0%,12%,8%,23%,0%,0%,0%,6%,0%,0%,0%,0%,4%
CC(=O)Nc1cn2nc(Oc3cccc(NC(=O)c4cccc(C(F)(F)F)c4)c3)ccc2n1,70%,0%,48%,44%,6%,0%,0%,0%,99.8%,5%,13%,54%,0%,82%,100%,44%,21%,12%,4%,44%
Nc1cccc(-c2ccc3c(N)n[nH]c3c2)c1 [GSK2193613],42%,3%,19%,23%,0%,0%,0%,6%,30%,43%,10%,0%,64%,17%,2%,0%,13%,0%,8%,5%
O=C(Nc1n[nH]c2nc(-c3ccccc3)ccc12)C1CC1 [SB-708999],36%,0%,2%,88%,10%,0%,0%,0%,7%,86%,0%,1%,0%,36%,0%,0%,15%,0%,13%,0%
Cc1cc(-c2c(-c3ccc(F)cc3)ncn2CCCN2CCOCC2)nc(N)n1 [SB-222517],0%,0%,30%,0%,35%,7%,0%,0%,2%,0%,30%,0%,16%,17%,14%,7%,0%,17%,7%,1%
Fc1cc(Cl)ccc1Nc1ccnc2cc(-c3ccc(CN4CCOCC4)o3)ccc12 [GW560109],0%,0%,0%,58%,0%,0%,12%,46%,43%,17%,0%,0%,15%,7%,94.2%,33%,0%,11%,19%,4%
N#CC1(c2cccc(C(=O)Nc3cccc(Oc4ccc5nc(NC(=O)C6CC6)sc5n4)c3)c2)CC1,35%,0%,14%,95.8%,79%,0%,0%,0%,94.2%,8%,4%,0%,17%,87%,100%,25%,0%,0%,14%,0%
CCNC(=O)/C=C/c1n[nH]c2cc(Sc3ccccc3C(=O)NC)ccc12,20%,13%,17%,26%,17%,15%,0%,0%,0%,17%,0%,14%,3%,36%,99.8%,3%,0%,21%,0%,18%
Cc1ccc(Nc2ccnc(Nc3ccc(C)c(F)c3)n2)cc1O.Cl [GW582868],0%,0%,9%,40%,0%,0%,0%,0%,28%,13%,86%,3%,14%,25%,29%,0%,12%,0%,0%,19%
Cl.N#CCc1ccc(Nc2nccc(Nc3ccc(Oc4ccccc4)cc3)n2)cc1 [GW639905],0%,0%,3%,55%,0%,0%,38%,0%,41%,23%,9%,0%,3%,7%,35%,31%,0%,0%,0%,8%

# From PMC5540273 (PLoS ONE, 2017)
